# Measured values from article PMC8384837, “Expanding the binding specificity for RNA recognition by a PUF domain”.
# Changes are numbered by the printed parent chain.
# Tests used:
# Assay in all cases: yeast three-hybrid, YBZ-1, SC-Leu-His + 0.5 mM 3-AT, 4 days
# Conditions in all cases: tags: N-Gal4 AD-HA kept; label: inside an RPR1-promoter hybrid RNA with tandem MS2 sites; ssRNA
# PUM1 PUF domain R8-QFP = PUM1 PUF domain R8-QFP (Homo sapiens, UniProt Q14671 828-1176, N1122Q;Y1123F;Q1126P)
# In short: (§1)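 The interaction score is the logarithmic change in variant frequency from input to selection. It uses log2, with a pseudocount of 1 for absent variants, and frequencies came from PCR-amplified, Illumina-sequenced repeat regions. The libraries were Pumilio-1 PUF domains randomized at the three base-contacting residues per repeat, co-expressed with matching RNA elements in strain YBZ-1 (LexA–MS2 coat fusion, HIS3 reporter). Plating lasted four days on SC-Leu (input) or SC-Leu-His + 0.5 mM 3-AT (selection).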
# PUM1 PUF domain R6-RWW = molecular target: T1, PUM1 PUF domain R6-RWW (Homo sapiens, UniProt Q14671 828-1176, N1043R;Y1044W;Q1047W)
# T1 sequence: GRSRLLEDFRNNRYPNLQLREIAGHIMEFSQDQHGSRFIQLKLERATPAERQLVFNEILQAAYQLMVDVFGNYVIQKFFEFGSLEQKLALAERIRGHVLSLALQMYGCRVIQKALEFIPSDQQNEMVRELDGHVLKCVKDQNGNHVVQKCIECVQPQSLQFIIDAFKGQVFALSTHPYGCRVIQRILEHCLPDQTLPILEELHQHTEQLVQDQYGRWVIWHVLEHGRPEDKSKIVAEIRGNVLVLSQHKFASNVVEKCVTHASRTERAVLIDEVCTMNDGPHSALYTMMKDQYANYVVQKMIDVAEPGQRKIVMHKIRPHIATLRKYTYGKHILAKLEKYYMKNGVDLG
# In short: as §1
# PUM1 PUF domain R3-LYT = PUM1 PUF domain R3-LYT (Homo sapiens, UniProt Q14671 828-1176, C935L;R936Y;Q939T)
# In short: as §1
# PUM1 PUF domain R3-LWK = PUM1 PUF domain R3-LWK (Homo sapiens, UniProt Q14671 828-1176, C935L;R936W;Q939K)
# In short: as §1
# PUM1 PUF domain R6-FYM = molecular target: T2, PUM1 PUF domain R6-FYM (Homo sapiens, UniProt Q14671 828-1176, N1043F;Q1047M)
# T2 sequence: T1 sequence with R216F, W217Y, W220M
# In short: as §1
# PUM1 PUF domain R3-MFG = PUM1 PUF domain R3-MFG (Homo sapiens, UniProt Q14671 828-1176, C935M;R936F;Q939G)
# In short: as §1
# PUM1 PUF domain R3-YRV = PUM1 PUF domain R3-YRV (Homo sapiens, UniProt Q14671 828-1176, C935Y;Q939V)
# In short: as §1
# PUM1 PUF domain R3-VRN = PUM1 PUF domain R3-VRN (Homo sapiens, UniProt Q14671 828-1176, C935V;Q939N)
# In short: as §1
# PUM1 PUF domain R5-RQD = PUM1 PUF domain R5-RQD (Homo sapiens, UniProt Q14671 828-1176, C1007R;R1008Q;Q1011D)
# In short: as §1
# PUM1 PUF domain R5-KAC = PUM1 PUF domain R5-KAC (Homo sapiens, UniProt Q14671 828-1176, C1007K;R1008A;Q1011C)
# In short: as §1
# PUM1 PUF domain R1-RIM = PUM1 PUF domain R1-RIM (Homo sapiens, UniProt Q14671 828-1176, S863R;R864I;Q867M)
# In short: as §1
# PUM1 PUF domain R1-KRS = PUM1 PUF domain R1-KRS (Homo sapiens, UniProt Q14671 828-1176, S863K;Q867S)
# In short: as §1
# PUM1 PUF domain R1-KCR = PUM1 PUF domain R1-KCR (Homo sapiens, UniProt Q14671 828-1176, S863K;R864C;Q867R)
# In short: as §1
# PUM1 PUF domain R3-LNA = PUM1 PUF domain R3-LNA (Homo sapiens, UniProt Q14671 828-1176, C935L;R936N;Q939A)
# In short: as §1
# PUM1 PUF domain R3-KSS = PUM1 PUF domain R3-KSS (Homo sapiens, UniProt Q14671 828-1176, C935K;R936S;Q939S)
# In short: as §1
# PUM1 PUF domain R3-FCR = PUM1 PUF domain R3-FCR (Homo sapiens, UniProt Q14671 828-1176, C935F;R936C;Q939R)
# In short: as §1
# PUM1 PUF domain R1-SRE = PUM1 PUF domain R1-SRE (Homo sapiens, UniProt Q14671 828-1176, Q867E)
# In short: as §1
sequence,measurement,setting,value
GGCUAGAACUAGUGGAUCCCCCGGCGCCCGGCGGCUCGAGCCCGGGUAAGCGUAAAUAGUCUGCAUGCCGCCGGGCGCCAUGCCUGCAGGUCGACUCUAGAAAACAUG,binding signal,PUM1 PUF domain R8-QFP,4.49 log2 enrichment (interaction score)
GGCUAGAACUAGUGGAUCCCCCGGCGCCCGGCGGCUCGAGCCCGGGUAAGUGUAAAUAGUCUGCAUGCCGCCGGGCGCCAUGCCUGCAGGUCGACUCUAGAAAACAUG,binding signal,PUM1 PUF domain R6-RWW,4.3 log2 enrichment (interaction score)
same,binding signal,PUM1 PUF domain R3-LYT,3.3 log2 enrichment (interaction score)
same,binding signal,PUM1 PUF domain R3-LWK,3.42 log2 enrichment (interaction score)
same,binding signal,PUM1 PUF domain R6-FYM,2.99 log2 enrichment (interaction score)
same,binding signal,PUM1 PUF domain R3-MFG,2.43 log2 enrichment (interaction score)
same,binding signal,PUM1 PUF domain R3-YRV,0.2 log2 enrichment (interaction score)
same,binding signal,PUM1 PUF domain R3-VRN,3.59 log2 enrichment (interaction score)
GGCUAGAACUAGUGGAUCCCCCGGCGCCCGGCGGCUCGAGCCCGGGUAAGUGUCAAUAGUCUGCAUGCCGCCGGGCGCCAUGCCUGCAGGUCGACUCUAGAAAACAUG,binding signal,PUM1 PUF domain R5-RQD,3.67 log2 enrichment (interaction score)
same,binding signal,PUM1 PUF domain R5-KAC,4.63 log2 enrichment (interaction score)
GGCUAGAACUAGUGGAUCCCCCGGCGCCCGGCGGCUCGAGCCCGGGUAAGUGUAAAUUGUCUGCAUGCCGCCGGGCGCCAUGCCUGCAGGUCGACUCUAGAAAACAUG,binding signal,PUM1 PUF domain R1-RIM,3.48 log2 enrichment (interaction score)
same,binding signal,PUM1 PUF domain R1-KRS,4.93 log2 enrichment (interaction score)
same,binding signal,PUM1 PUF domain R1-KCR,5.43 log2 enrichment (interaction score)
GGCUAGAACUAGUGGAUCCCCCGGCGCCCGGCGGCUCGAGCCCGGGUAAGUGUAAUUAGUCUGCAUGCCGCCGGGCGCCAUGCCUGCAGGUCGACUCUAGAAAACAUG,binding signal,PUM1 PUF domain R3-LNA,2.71 log2 enrichment (interaction score)
same,binding signal,PUM1 PUF domain R3-KSS,2.98 log2 enrichment (interaction score)
same,binding signal,PUM1 PUF domain R3-LYT,5.26 log2 enrichment (interaction score)
same,binding signal,PUM1 PUF domain R3-LWK,5.28 log2 enrichment (interaction score)
same,binding signal,PUM1 PUF domain R3-MFG,4.71 log2 enrichment (interaction score)
same,binding signal,PUM1 PUF domain R3-YRV,0.78 log2 enrichment (interaction score)
same,binding signal,PUM1 PUF domain R3-FCR,1.6 log2 enrichment (interaction score)
GGCUAGAACUAGUGGAUCCCCCGGCGCCCGGCGGCUCGAGCCCGGGUAAGUGUAAAUGGUCUGCAUGCCGCCGGGCGCCAUGCCUGCAGGUCGACUCUAGAAAACAUG,binding signal,PUM1 PUF domain R1-SRE,4.42 log2 enrichment (interaction score)
same,binding signal,PUM1 PUF domain R1-KRS,2.96 log2 enrichment (interaction score)
same,binding signal,PUM1 PUF domain R1-KCR,2.46 log2 enrichment (interaction score)
GGCUAGAACUAGUGGAUCCCCCGGCGCCCGGCGGCUCGAGCCCGGGUAAGUGUAAGUAGUCUGCAUGCCGCCGGGCGCCAUGCCUGCAGGUCGACUCUAGAAAACAUG,binding signal,PUM1 PUF domain R3-LNA,3.41 log2 enrichment (interaction score)
same,binding signal,PUM1 PUF domain R3-MFG,5.73 log2 enrichment (interaction score)
same,binding signal,PUM1 PUF domain R3-YRV,4.59 log2 enrichment (interaction score)
same,binding signal,PUM1 PUF domain R3-FCR,5.77 log2 enrichment (interaction score)
